Assay outcomes (PubChem)
Only some compounds are listed: those with a hit (about 7.5% of all), similar ones and a draw of the others.
FLuc modulator – qHTS profiling assay for firefly luciferase inhibitor/activator using purifed enzyme and Km concentrations of substrates (counterscreen for miR-21 project) | purified FLuc, Km substrates, luminescence inhibition | Potency, µM (titrated, usually from 57.5 µM), inactives show at the top dose activity change, negative = inhibition, usual class: inhibitors | hit rate 6.9% among 360,000;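 note: plate controls were vehicle for no effect and reference inhibitor for full effect; nearly all actives have a fitted effect of over 55% in size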
Target sequence (P08659 whole entry, looked up): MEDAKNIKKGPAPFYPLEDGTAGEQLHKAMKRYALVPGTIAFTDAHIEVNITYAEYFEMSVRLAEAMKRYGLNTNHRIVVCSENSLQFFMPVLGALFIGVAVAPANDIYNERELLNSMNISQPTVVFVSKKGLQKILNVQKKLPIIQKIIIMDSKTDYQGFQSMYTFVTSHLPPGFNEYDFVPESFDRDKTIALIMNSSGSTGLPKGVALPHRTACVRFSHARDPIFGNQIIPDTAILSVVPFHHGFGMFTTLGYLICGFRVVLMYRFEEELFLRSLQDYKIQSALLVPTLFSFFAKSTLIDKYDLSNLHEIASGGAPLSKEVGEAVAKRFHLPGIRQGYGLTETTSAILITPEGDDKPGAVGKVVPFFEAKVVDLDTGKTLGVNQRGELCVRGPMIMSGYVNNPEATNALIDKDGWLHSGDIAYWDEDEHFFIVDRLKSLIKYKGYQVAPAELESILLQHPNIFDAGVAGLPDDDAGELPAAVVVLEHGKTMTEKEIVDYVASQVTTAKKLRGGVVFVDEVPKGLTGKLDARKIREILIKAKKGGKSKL
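Biochemical qHTS of compounds, final roughly 60 µM downward over six points, against 10 nM purified firefly luciferase using Km concentrations of substrates (10 uM D-luciferin, 10 uM ATP) in Tris acetate pH 7.5 buffer; luminescence output.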
NPC1 prom act – qHTS Assay for NPC1 Promoter Activators; Huh7 NPC1 promoter luciferase reporter, 24 h; Potency, µM (top dose mostly 9.22 µM), without a hit: at the top dose activation, hits mostly activators; hit rate 2.4% among 320,000; AID 485313, 2010; note: % of control where 0% means no effect; nearly all actives have a fitted effect of over 60% in size
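Huh7 cells stably carrying NPC1 promoter–luciferase, plated in Opti-MEM with 10% FBS for 2 h, were exposed to compound in DMSO for 24 h at 37 °C; luciferase reagent was added for 10 min and luminescence read.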
ELG1 genotoxic – qHTS screen for small molecules that induce genotoxicity in human embryonic kidney (HEK293T) cells expressing luciferase-tagged ELG1; HEK293T ELG1-luciferase reporter, luminescence, 16 h; Potency, µM (highest dose often 46 µM), for inactives: at the highest dose activity change, positive = activation, usual class: activators; hit rate 1.3% among 330,000; AID 504466, 2011; note: % of control where 0% means no effect; nearly all actives have a fitted effect of over 60% in size
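HEK293T cells expressing luciferase-tagged ELG1 were treated with compound or DMSO for 16 hr at 37°C. Luciferase activity was then read after 30 min with ONE-Glo at room temperature; rising signal flags genetic stress.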
SMN2 splice up – qHTS Assay for Enhancers of SMN2 Splice Variant Expression. hit rate 2.8% among 210,000. Potency, µM (highest dose often 46.1 µM), for inactives: at the top dose activity change, positive = activation, usual class: activators. HEK293 SMN2-luciferase splicing reporter, luminescence, 30-36 h; note: % of control where 0% means no effect; nearly all actives have a fitted effect of over 55% in size
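HEK293 cells carry an SMN2 minigene-luciferase reporter in which exon 7 inclusion puts luciferase in frame. Cells were seeded at 2000 cells/well, attached for 10-12 hours, then exposed to compounds for 30-36 hours at 37C before ONE-Glo luminescence.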
Rab9 prom act – qHTS Assay for Rab9 Promoter Activators | Huh7 Rab9 promoter-luciferase reporter, luminescence, 24 h | Potency, µM (series often up to 9.22 µM), for inactives: top-dose activation, negative = inhibition, most hits filed as activators | hit rate 2.8% among 320,000; note: % of control where 0% means no effect; nearly all actives have a fitted effect of over 60% in size
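Huh7 cells stably carrying Rab9 promoter–luciferase reporter, plated 1500 cells/well, compound added after 2 h and incubated 24 h at 37 °C; luciferase luminescence then read after 10 min with detection reagent.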
* hit, by the source's call; ? = inconclusive; / = no result shown; [ ] = remark or other dose. Calls come from the whole dose curve; as a rule, active = well fitted curve in the direction sought with a large enough effect; inconclusive = small, poorly fitted or top-dose-only effect, or another doubt; inactive = no such curve, though single readings can be large; an effect the other way counts as inactive or inconclusive. Potency is the fitted concentration of half-maximal effect.

SMILES	FLuc modulator	NPC1 prom act	ELG1 genotoxic	SMN2 splice up	Rab9 prom act
COCCNC(=O)c1ccc(N2CC3CC(C2)c2cccc(=O)n2C3)c(NC(=O)c2ccc(F)cc2)c1 (configuration not stated)	4%	-4%	1%	/	-7%
Cc1ccc(C(=O)OCC(=O)Nc2ccccc2Sc2ccccc2)cc1C	2%	-3%	2%	-8%	-2%
Cn1c(-c2ccccc2)cc2c3no[n+]([O-])c3ccc21	13µM*	?	5%	-80%	-28%
N/C(Cc1ccc([N+](=O)[O-])cc1)=N\OC(=O)c1ccc(Br)o1	3%	-1%	-3%	-7%	-3%
Cc1noc(C)c1COc1ccc(C(=O)OCC(=O)Nc2ccc(C(=O)N(C)C)cc2)cc1	0%	2%	4%	/	-1%
CN1CCN(c2ccc(NC(=O)C(C)(c3ccccc3)c3ccccc3)cc2)CC1	1%	-5%	-3%	/	0%
CC(=O)Nc1nnc(COc2ccc(Cl)cc2)s1	15µM*	3.2µM*	15µM*	11µM*	3.5µM*
COc1cccc(C(=O)n2c(SC)nc3cc4c(cc32)OCCO4)c1	13µM*	17%	13%	12%	21%
COc1cccc(CNc2ccc3c(c2)ncn3C(C)C)c1OC	17µM*	4µM*	14%	?	4µM*
CCC(=O)NC(=S)Nc1ccccc1OC	-12%	-5%	0%	?	-7%
CN1N=C2c3ccccc3CCC2C1c1ccc(C(F)(F)F)cc1 (configuration not stated)	?	26%	0%	/	24%
O=C(NCCOc1ccccc1)c1cc2ccccc2o1	5.4µM*	/	/	10µM*	/
CN(c1ccc(OCC(=O)NCCc2ccccc2)cc1)S(=O)(=O)c1ccc(Cl)cc1	-18%	6%	?	/	15%
COC(=O)c1cccc(N2CCCC2=O)c1	3%	0%	0%	/	-1%
N#CCSc1nc2ccccc2o1	-1%	-2%	-2%	/	-4%
COc1cccc2c1C(=O)O/C2=C/c1ccc2c(c1)OCO2	0.11µM*	?	?	?	?
Cc1cccc(Oc2ccc(Cl)cc2N)c1	17µM*	14%	2%	17%	23%
CN(C)c1ccc(Nc2ccc([N+](=O)[O-])cn2)cc1	?	3.5µM*	?	/	?
Cc1onc(-c2ccccc2Cl)c1-c1nc(-c2ccncc2)no1	0%	1%	2%	-11%	-4%
CCC(/C=C1\Sc2ccc(OC)cc2N1CC)=C\c1sc2ccc(OC)cc2[n+]1CCCS(=O)(=O)[O-]	?	-9%	-8%	/	-9%
O=C(Nc1ccc(F)c(F)c1)NC1CCCCC1	15µM*	?	9%	4.5µM*	?
Oc1cccc2ccc(/C=C/c3cccs3)nc12	2.1µM*	?	2.2µM*	25%	2.8µM*
CSc1ccc(/C=N/N2CCN(c3ccccc3)CC2)cc1	5%	?	6%	?	?
CCOC(=O)c1c(NC(=O)c2nc(SC(C)C)ncc2Cl)sc2c1CCCC2	-1%	/	/	11%	/
Cc1ccc(S(=O)(=O)N2CCN(C(=O)COC(=O)C3(C)CC3(Cl)Cl)CC2)c(C)c1 (configuration not stated)	2%	-1%	0%	/	2%
SMILES	FLuc modulator	NPC1 prom act	ELG1 genotoxic	SMN2 splice up	Rab9 prom act
CCOC(=O)c1c(C)[nH]c(C2=NNC(=NC3CC3)SC2)c1C	0.6µM*	?	0.58µM*	-79%	?
CC(c1nc2ccccc2c(=O)[nH]1)N(C)CCOc1ccc(Cl)cc1 (configuration not stated)	3%	-2%	-9%	/	-6%
CC1CCN(S(=O)(=O)c2nnc(NC(=O)c3cccc([N+](=O)[O-])c3)s2)CC1	?	-5%	-16%	/	0%
O=C(CSc1ccc(F)cc1)NNC(=O)c1ccccc1Br	-3%	0%	-3%	/	0%
C=CCC[C@H](Cc1ccc(F)cc1)C(=O)OC[C@H](Cc1c[nH]c2ccccc12)NC(=O)[C@H](CC=C)CC(=O)NCCO	/	/	-8%	/	/
COc1cccc(C(=O)OCC(=O)c2c[nH]c3ccccc23)c1O	19µM*	13%	?	25%	17%
COc1ccccc1CNC(=O)Cn1c(=O)ccc2cc(S(=O)(=O)N3CCCC3)ccc21	-2%	/	/	/	/
COc1ccc2c(c1)CC/C(=C\C=C\c1ccccc1)C2=O	2.7µM*	18%	9%	?	8%
Clc1ccc(-c2nc(-c3ccccn3)no2)cc1Cl	0.95µM*	0.32µM*	?	2.5µM*	0.56µM*
COc1ccc(C(=O)N/N=C/C(=O)c2ccccc2)cc1	1.5µM*	2.5µM*	10µM*	/	?
COc1ccc(N(C)S(=O)(=O)c2cccc(C(=O)Nc3nnc(C)s3)c2)cc1	0%	-2%	1%	/	10%
O=C(O)c1cc(O)ccc1NC(=O)C1CCCO1 (configuration not stated)	6%	-3%	2%	/	10%
COc1ccc(CCNC(=O)C2(c3cccs3)CCOCC2)cc1	-7%	/	/	/	/
CC(=O)c1c(C)[nH]c(C(=O)OCC(=O)Nc2ccccc2Cl)c1C	-11%	-5%	-1%	/	-9%
CC(C)Oc1ccc(/C(O)=C2/C(=O)C(=O)N(CCN(C)C)C2c2ccco2)cc1 (configuration not stated)	21µM*	25%	?	28%	?
O=C(Nc1ccccc1Cl)c1cc(=O)c2ccccc2o1	15µM*	3.5µM*	?	/	?
Nc1c(-c2cccc(Cl)c2)cnn1-c1ccccc1	17µM*	?	18%	/	?
Cc1ccc2c(c1)N(Cc1ccc([N+](=O)[O-])cc1)C=NS2(=O)=O	0%	-1%	-2%	/	2%
O=C(COC(=O)c1cccc(Cl)c1Cl)NCc1cccs1	?	-1%	0%	/	1%
Cc1cc(Cl)ccc1OCC(=O)NNC(=O)c1cnccn1	17µM*	-1%	2%	-43%	-9%
Cc1ccc2nc3sc(C(=O)N4CCOCC4)c(N)c3cc2c1	0.12µM*	0.25µM*	?	-73%	0.11µM*
Cc1ccc(CNC(=O)c2ccc(N3CCC4(CC3)CC(c3cccc(Br)c3)=NO4)c(NC(=O)c3c(Cl)cccc3Cl)c2)cc1	-1%	-2%	4%	/	0%
COc1cc(/C=N\NC(=O)c2ccc(-c3ccccc3)cc2)ccc1OCC(N)=O	-3%	-3%	14%	/	-3%
Cc1ccc(/C=N/c2sc3c(c2C#N)CCCCC3)o1	0.17µM*	4.5µM*	1.5µM*	-32%	4µM*
